Results taken from PubChem BioAssay AID624291 (National Center for Advancing Translational Sciences (NCATS), 2012).
Out of some 350,000 compounds screened, about 220 (0.063%) were called active. Entries that show only a call come without a potency. About 4% were inconclusive and are not listed. The call rests on the fitted dose curve; in most records, active means well fitted activation curve with a large enough effect; inconclusive means small, poorly fitted or top-dose-only effect; inactive means no such curve, though single readings can be large or run the other way. For the sample, actives were picked, then their nearest neighbours and some compounds at random.
Potency means the concentration at half of the fitted maximal effect.

Assay: qHTS for Activators of Integrin-Mediated Alleviation for Muscular Dystrophy; further: nearly all actives have a fitted effect of over 60% in size
Details: alpha7betagal myoblasts, beta-gal FDG fluorescence, 48 h; series mostly up to 38.3 µM
From the text: Integrins are a diverse family of transmembrane cell surface receptors that mediate interactions between cells and the extracellular matrix. These heterodimeric proteins are composed of alpha and beta subunits and the a7b1 interacts with laminin in the extracellular matrix and actin of the cell cytoskeleton. Both chains contribute to ligand binding, but the alpha chain mediates the specificity of the interaction. The alpha7beta1 integrin is a major laminin receptor in skeletal, cardiac and vascular smooth muscle. Mutations in the alpha7 integrin gene are responsible for muscular dystrophy in both humans and mice. The alpha7beta1 integrin is also a major modifier of muscle disease progression in various muscle diseases including Duchenne muscular dystrophy, Fukuyama muscular dystrophy and merosin deficient congenital muscular dystrophy type 1A. […] Transcriptional regulation of the alpha7 integrin gene is poorly understood and probably involves multiple transcription factors. The goal of identifying small molecules that enhance alpha7 integrin expression is two-fold: firstly, such molecules would help us gain insight into the complex transcriptional control of alpha7 integrin. It is known that alpha7 integrin expression is tightly controlled during various stages of development, disease and in response to external stimuli. The second goal of the project is to translate the above finding into a therapeutic strategy for muscular dystrophy. […] Thus this project aims to discover small molecule probes that would not only help in gaining a better understanding of the complex regulatory mechanism of alpha7 integrin expression, but also lead to development of pharmacological agents to fight muscular dystrophy. NIH Chemical Genomics Center [NCGC] NIH Molecular Libraries Probe Centers Network [MLPCN] MLPCN Grant: NS058429 Assay Submitter (PI): Dean Burkin, University of Nevada School of Medicine
A total of 250 alpha7betagal+/- myoblasts at passage 13 were dispensed using a mulitdrop from Thermo into black low base tissue culture treated microclear aurora plates in 6 ul media containing DMEM without phenol, 5% FBS, 1x GluMax and 1x Penicillin/Streptomycin. The plates were incubated 16-24 hr at 37C, 5% CO2, 95% humidity covered with low evaporation stainless steel lids from Kalypsys. Compounds were then dispensed using a Kalypsys pintool to deliver 23 nl/well compounds in DMSO (diluted into 6 uL resulting in a 1:260 dilution of compound). The control compound used was the cdk2 inhibitor SU9516 from Tocirs (found in the initial LOPAC screen). The plates were incubated for 48 hours at 37C, 5% CO2, 95% humidity using the same stainless steel lids. After incubation with compound, 5 ul of the media was aspirated using the Kalypsys washer/dispenser and 3 ul of the Mammalian Protein Extraction Reagent (MPER) lysis buffer (Thermo Fisher) was added. The plates were spun at 2000 rpms to remove bubbles and an initial capture was acquired on the Viewlux (Perkin Elmer) with exciation at 480 nm and emission at 540 nm for 25 seconds to omit any auto fluorescent compounds. The plates were then incubated for 10 minutes at room temperature. After incubation, 3 ul of 125 uM Fluorescein di-galactoside (FDG) (Marker Gene Technologies) diluted in PBS with 2 mM MgCl2 and 0.2% betamercaptoethanol (BME) was added, the plates were spun at 2000 rpms and incubated for 30 minutes at room temperature. The plates were again read on the Viewlux with exciation at 480 nm and emission at 540 nm for 25 seconds.
For `O=S1(=O)CCN(C2CCCCCCCCCCC2)CC1`, the Potency was “inactive”. With `CCCCCCN1C[C@H](O)[C@@H](n2cc(C3CC3)nn2)C[C@@H]1c1ccc(Cl)cc1` the Potency was “inactive”. In the case of `CCOC(=O)c1c(C)[nH]c(C)c1C(=O)COC(=O)/C=C/c1cccc([N+](=O)[O-])c1`, the Potency is reported as “inactive”. For `Cc1ccc(S(=O)(=O)N(CCc2ccccc2)c2ccc3c(c2)C2CC3CCN2C(=O)OCc2ccccc2)cc1` (centres undefined), the Potency was “inactive”. With `CC(C)NC(=O)Nc1ccc2c(c1)C(=O)N([C@H](C)CO)C[C@H](C)[C@@H](CN(C)Cc1ccc(C(F)(F)F)cc1)OCCCC[C@@H](C)O2` the Potency was “inactive”. In the case of `COC(=O)C[C@H]1C[C@@H]2c3cc(NC(=O)Nc4ccccc4)ccc3O[C@@H]2[C@@H](CO)O1`, the Potency is reported as “inactive”. In the case of `C[C@H](O)[C@@H]1C(=O)N2CCc3c([nH]c4ccccc34)[C@@H]2C[C@@H]1N(C)C(=O)Nc1ccc(F)cc1`, the Potency is reported as “inactive”. In the case of `NC1=CC(=O)C(=O)c2cccnc21`, the Potency is reported as “inactive”. In the case of `c1ccc(Cn2nnc3c(NCC4CC4)ncnc32)cc1`, the Potency is reported as “inactive”. For `O=C(c1ccc(CS(=O)Cc2ccccc2Cl)o1)N1CCN(c2ccccc2)CC1` (centres undefined), the Potency was “inactive”. With `CN1OC[C@@H]2CN[C@H](c3ccc(-c4ccccc4)cc3)C[C@@H]21` the Potency was “inactive”. With `CC1(C)CN(Cc2cccnc2)C(=O)[C@H]1CC(=O)Nc1ccc(Br)cc1` the Potency was “inactive”. In the case of `CC(C)N=C1CCCC1C(=S)SSC(=S)C1CCCC1=NC(C)C` (centres undefined), the Potency is reported as “inactive”. With `CCCCN1C(=O)C(CC(=O)NCc2cccs2)CC(C(=O)N2CCOCC2)=C1C` (centres undefined) the Potency was “inactive”. In the case of `C[C@@H]1CN([C@H](C)CO)C(=O)CCCn2nncc2CO[C@@H]1CN(C)S(=O)(=O)c1cccc(C#N)c1`, the Potency is reported as “inactive”. With `COc1ccc(Cn2c(=O)oc3ccccc32)cc1` the Potency was “inactive”. With `Cc1nc(-c2ccc(F)cc2)c(CC(=O)N(C)CC(=O)Nc2c(C)cccc2C)s1` the Potency was “inactive”. In the case of `Cc1cc(C)c2c(=O)n3c(nc2c1)C(CC(C)C)NC(=O)c1cc2ccccc2cc1-3` (centres undefined), the Potency is reported as “inactive”. In the case of `COc1cccc(N2C(=O)CC(N3CCN(S(=O)(=O)c4ccccc4)CC3)C2=O)c1` (centres undefined), the Potency is reported as “inactive”. With `COc1ccc(NC2CCCN(C(=O)c3ccccc3-c3ncc[nH]3)C2)cc1` (centres undefined) the Potency was “inactive”. In the case of `COc1cc(C(=O)N2CCOC23CCN(Cc2ccccc2)CC3)cc(OC)c1OC`, the Potency is reported as “inactive”. In the case of `O=C(CN1C(=O)NC2(CCc3ccccc32)C1=O)NC1CCCCC1` (centres undefined), the Potency is reported as “inactive”. In the case of `Cc1ccc(-c2ccc(CN3C(C)C(=O)N(Cc4cn(CCC5OCCCO5)nn4)CCS3(=O)=O)cc2)cc1` (centres undefined), the Potency is reported as “inactive”. With `O=C(c1cccs1)N1C[C@H](n2cc(C3CC3)nn2)[C@@H](O)C[C@@H]1c1ccccc1` the Potency was “inactive”. With `Cc1ccc([C@H]2N[C@]3(CCCN(CC4CCCCC4)C3=O)[C@H]3C(=O)N(Cc4ccccc4)C(=O)[C@@H]23)cc1` the Potency was “inactive”. With `O=C(NCc1nnnn1-c1ccc(Cl)cc1)c1ccc([N+](=O)[O-])o1` the Potency was “inactive”. With `Cc1onc(-c2ccccc2)c1-c1nnc(COC(=O)c2ccc(N(C)C)cc2)o1` the Potency was “inactive”. With `COc1cccc(N2CCN(C3CC(=O)N(c4ccc(Cl)cc4)C3=O)CC2)c1` (centres undefined) the Potency was “inactive”. For `C[C@H]1CN([C@@H](C)CO)C(=O)CCCn2nncc2CO[C@@H]1CN(C)Cc1ccc(Oc2ccccc2)cc1`, the Potency was “inactive”. With `COc1ccc(CCNC(=O)CN(c2ccccc2)S(=O)(=O)c2ccccc2)cc1` the Potency was “inactive”. With `Cc1ccc(-c2nc3ccc(Cl)cn3c2Cc2ccccc2)cc1` the Potency was “inactive”. With `CSc1ncnc2c1ncn2CCCNCC1CCCCC1` the Potency was “inactive”. In the case of `Cc1ccc(-c2nc(C)sc2CC(=O)OCC(=O)Nc2c(F)cccc2F)cc1`, the Potency is reported as 12.6 µM (active). In the case of `CSc1ncnc2c1ncn2CCCNCc1cccs1`, the Potency is reported as “inactive”. For `CN1CCN(c2ccncc2S(=O)(=O)N2CCCC2)CC1`, the Potency was “inactive”. With `C[C@H](CO)N1C[C@H](C)[C@H](CN(C)C(=O)c2ccncc2)OCc2ccccc2-c2c(n(C)c3ccccc23)C1=O` the Potency was “inactive”. With `O=C(Nc1ccc(Cl)cn1)c1ccccc1-c1ccccc1` the Potency was “inactive”. For `O=C1CCc2cc(S(=O)(=O)Nc3ccc(C(F)(F)F)cc3)cc3c2N1CC3`, the Potency was 11.2 µM (active). With `O=c1[nH]c2ccccc2n1C1CCN(CCOc2ccccc2)CC1` the Potency was “inactive”. For `CCOC(=O)C=Cc1ccc(C(=O)OCC)[nH]1`, the Potency was “inactive”. In the case of `COc1ccc(C)cc1S(=O)(=O)Nc1cc2c3c(c1)CCC(=O)N3CCC2`, the Potency is reported as “inactive”. For `COc1ccc(CC(NC(C)=O)C(=O)NC2CCN(C(=O)c3ccc(Cl)cc3)CC2)cc1` (centres undefined), the Potency was “inactive”. With `N#Cc1ccc(OCC(=O)Nc2nc(-c3ccccn3)cs2)cc1` the Potency was “inactive”. In the case of `CC(=O)NC(Cc1ccc(F)c(F)c1)C(=O)NC1CCN(C(=O)c2ccc(C)cc2)CC1` (centres undefined), the Potency is reported as “inactive”. With `COc1ccc(CNS(=O)(=O)c2cc3c4c(c2)CCN4C(=O)CC3)cc1` the Potency was “inactive”. For `COc1ccccc1NC(=O)C(CC(=O)O)Cc1cc(C)cc(C)c1` (centres undefined), the Potency was “inactive”. With `O=C(c1ncn2c1c(=O)[nH]c1ccccc12)N1CCc2ccccc2C1` the Potency was “inactive”. For `C[C@H]1CN([C@@H](C)CO)S(=O)(=O)c2ccc(Br)cc2O[C@H]1CN(C)C(=O)c1cnccn1`, the Potency was “inactive”. For `O=C1[C@H]2[C@@H](c3ccc(C(F)(F)F)cc3)N[C@]3(CCCN(Cc4ccc(Br)cc4)C3=O)[C@H]2C(=O)N1Cc1ccccc1`, the Potency was “inactive”. With `O=C(NCCc1cccc(F)c1)C1CC(O)CN1C(=O)Nc1ccccc1` (centres undefined) the Potency was “inactive”. For `CCN(CC)C(=O)C1=C(C)N(Cc2ccc(OC)cc2)C(=O)C(CC(=O)NCCCCc2ccccc2)C1` (centres undefined), the Potency was “inactive”. For `CNC(=S)N1CCC(NC(=O)C(Cc2ccc(F)cc2)NC(C)=O)CC1` (centres undefined), the Potency was 3.16 µM (active). For `COc1cccc(N2C(=O)CC(N3CCc4ccccc4C3)C2=O)c1` (centres undefined), the Potency was 10 µM (active). With `Cc1nc(-c2ccc(F)cc2)c(CC(=O)Nc2cccc(S(=O)(=O)N3CCOCC3)c2)s1` the Potency was “inactive”. In the case of `COc1cccc(OCC(=O)NCCS(=O)(=O)N2CCN(c3ccccc3)CC2)c1`, the Potency is reported as “inactive”. In the case of `CC1(c2cccc(N)c2)OCCO1`, the Potency is reported as “inactive”. For `O=C(c1ccc(N2CCCC2=O)cc1)N1CCN(c2ccc(C(F)(F)F)cc2[N+](=O)[O-])CC1`, the Potency was “inactive”. In the case of `Cc1ccc([C@H]2C[C@H](O)[C@@H](n3cc(COC(=O)c4ccccc4)nn3)CN2C(=O)C2CCCCC2)cc1`, the Potency is reported as “inactive”. With `Cc1sc2nc(-c3ccccc3F)oc(=O)c2c1C` the Potency was “inactive”.
